Source: PubChem BioAssay
The source made the active and inactive calls. Unless noted, how the calls were made is not given here.

Experiments:
[1] = system: Wnt5a (protein binding on small-molecule microarray); assay: small molecules binding Wnt5a protein – biophysical, small-molecule microarray, 635/667 nm fluorescence, primary screen (AID 1142); settings: 635 nm fluorescence, higher = more signal;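 further: fluorescence read at 667 nm with signal to noise per printed feature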
[2] = ATP-based viability of Huh7 replicon cells – cell-based, CellTiter-Glo luminescence, basal, 48 h, cytotoxicity control for HCV replication inhibitor project, primary screen (AID 1143); settings: higher = more signal, called active from +8 up or from −8 down;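 further: Huh7 hepatoma cells carrying a hepatitis C replication reporter with no stimulus; test concentration not given here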
[3] = Pseudomonas biofilm growth suppression – PAO1 strain, BacTiter-Glo luminescence, LB-PBS, primary screen (AID 1144); settings: P. aeruginosa PAO1 biofilm, 12 h, higher = more signal
[4] = basal CRE-LacZ reporter activity in PC12 – cell-based, unstimulated, primary screen (AID 1145); settings: no forskolin, luminescence, 4.5 h, higher = more signal, called active from +8 up or from −8 down
[5] = forskolin-driven CRE-LacZ activity in PC12 – cell-based, CRE-LacZ reporter, forskolin-stimulated, primary screen (AID 1146); settings: luminescence, 4.5 h, higher = more signal, called active from +8 up or from −8 down;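 further: PC12 cells with 6xCRE LacZ reporter stimulated by forskolin 10 µM; beta-galactosidase reporter signal reflecting CREB driven transcription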
[6] = biological target: Streptavidin (Streptomyces avidinii) (UniProt P22629); assay: compounds binding control protein streptavidin – biophysical, small-molecule microarray, 635/667 nm fluorescence, artefact control for SMM compound annotation, primary screen (AID 1147); settings: higher = more signal;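 further: signal reflects streptavidin binding to arrayed compounds as a control protein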
Streptavidin (Streptomyces avidinii), sequence (P22629 whole entry, looked up): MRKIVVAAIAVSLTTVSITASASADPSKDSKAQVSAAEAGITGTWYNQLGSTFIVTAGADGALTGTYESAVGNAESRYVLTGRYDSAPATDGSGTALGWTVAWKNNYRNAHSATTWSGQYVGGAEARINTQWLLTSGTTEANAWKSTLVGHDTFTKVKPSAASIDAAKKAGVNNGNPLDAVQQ

[7] = probe aInhba binding on compound microarray – biochemical, small-molecule microarray, 635/667 nm fluorescence, primary screen (AID 1148); settings: higher = more signal;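 further: score merges 667nm spot fluorescence with signal-to-noise for antibody binding to printed compounds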
Torsin-1A (Homo sapiens) [8] = biological target: Torsin-1A (Homo sapiens) (UniProt O14656); assay: TOR1A wild-type binding on microarray – cell lysate, small-molecule microarray, lysate, 635/667 nm, primary screen (AID 1149); settings: COS7 hTOR1A-WT lysate, 635 nm fluorescence, higher = more signal
Torsin-1A (Homo sapiens), sequence (O14656 whole entry, looked up): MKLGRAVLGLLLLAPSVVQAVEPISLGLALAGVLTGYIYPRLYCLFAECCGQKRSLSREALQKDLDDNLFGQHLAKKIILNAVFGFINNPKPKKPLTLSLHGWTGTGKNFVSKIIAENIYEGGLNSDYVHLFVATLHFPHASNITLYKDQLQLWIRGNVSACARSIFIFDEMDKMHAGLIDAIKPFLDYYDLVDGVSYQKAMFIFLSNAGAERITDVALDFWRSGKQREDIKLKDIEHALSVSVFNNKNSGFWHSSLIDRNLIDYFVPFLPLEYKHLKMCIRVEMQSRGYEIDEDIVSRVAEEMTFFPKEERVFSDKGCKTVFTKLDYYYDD

Torsin-1A (Homo sapiens) [9] = biological target: Torsin-1A (Homo sapiens) (UniProt O14656); assay: torsin A mutant lysate binding on microarrays – cell lysate, small-molecule microarray, COS7 lysate, 635/667 nm fluorescence, primary screen (AID 1150); settings: COS7 hTOR1A mutant lysate, 635 nm fluorescence, higher = more signal;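 further: score pools 667 nm emission and signal to noise measuring lysate protein binding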
[10] = system: Sonic hedgehog protein (Shh); assay: Sonic hedgehog microarray binding compounds – biochemical, small-molecule microarray, 635/667 nm fluorescence, primary screen (AID 1151); settings: 635 nm fluorescence, higher = more signal;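 further: Shh protein binding to compounds spotted on small-molecule microarray slides; score combines spot fluorescence intensity with signal-to-noise across triplicate slides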

SMILES | composite z-score [1] | z-score [2] | z-score [3] | z-score [4] | z-score [5] | composite z-score [6] | composite z-score [7] | composite z-score (Torsin-1A (Homo sapiens) [8]) | composite z-score (Torsin-1A (Homo sapiens) [9]) | composite z-score [10]
C=CCNC(=O)[C@@H]1[C@H]2C(=O)O[C@H](c3ccccc3)[C@H](c3ccccc3)N2[C@H](c2ccc(O)cc2)[C@@]12C(=O)N(C(=O)OCCOC)c1ccccc12 | 0.0795 | -4.99 (inactive) | -0.848 (inactive) | 1.04 (inactive) | -0.0406 (inactive) | 1.56 | -0.0375 | 0.677 | 0.76 | 0.951
Cc1ccc(S[C@]2(C(=O)NC3CC3)CC(=O)N(Cc3ccccc3)[C@@H]2c2ccc(CO)cc2)cc1 | -0.144 | 0.103 (inactive) | 0.396 (inactive) | -0.295 (inactive) | 0.473 (inactive) | -0.807 | -0.0762 | -0.559 | -0.906 | -0.863
COCCOC(=O)N1C(=O)[C@@]2(c3cc(C#CC4=CCCCC4)ccc31)[C@H](C(=O)N1CCc3cc(OC)c(OC)cc3C1)[C@H]1C(=O)O[C@H](c3ccccc3)[C@H](c3ccccc3)N1[C@@H]2c1ccccc1OCCO | 0.192 | -1.3 (inactive) | 0.597 (inactive) | 0.0736 (inactive) | -1.14 (inactive) | 0.154 | 0.0939 | 0.198 | 0.274 | 2.05
COc1ccc(C(O)C2C=CC3C(=O)N(C)C(=O)C3N2Nc2ccccc2)cc1OCc1ccccc1 (stereo not given) | 0.0512 | 0.142 (inactive) | -0.292 (inactive) | 1.21 (inactive) | -0.389 (inactive) | 0.863 | 0.0528 | 0.155 | 0.992 | -0.237
N#Cc1ccc(NN2C(C(O)c3cccs3)C=CC3C(=O)N(c4ccccc4)C(=O)C32)cc1 (stereo not given) | 0.128 | -0.0331 (inactive) | -1.34 (inactive) | -0.329 (inactive) | -0.224 (inactive) | 0.943 | 0.109 | 0.733 | 0.812 | -0.318
CC(=O)Nc1cc(Br)ccc1C(=O)O | -0.129 | 0.0092 (inactive) | 0.307 (inactive) | -0.141 (inactive) | 0.151 (inactive) | 0.254 | 0.0658 | 1.46 | 0.0517 | -0.402
CCOC(=O)C1=CCC(C(C)(C)C)N(S(=O)(=O)c2ccc(C)cc2)C1 (stereo not given) | 0.858 | -4.52 (inactive) | 1.19 (inactive) | 0.883 (inactive) | 0.639 (inactive) | 1.6 | -0.0933 | 0.881 | 1.67 | 0.722
Cc1ccccc1C(O)C1C=CC2C(=O)N(C)C(=O)C2N1Nc1ccccc1 (stereo not given) | 0.125 | 0.881 (inactive) | 0.149 (inactive) | -0.522 (inactive) | -0.0967 (inactive) | 1.69 | 0.112 | 0.0494 | 0.303 | -0.0269
C[C@]1(C(=O)NCc2ccccc2)c2ccccc2C(=O)N(Cc2ccc(OC(F)(F)F)cc2)[C@H]1c1ccc(CO)cc1 | 0.272 | -3.15 (inactive) | -0.808 (inactive) | 0.414 (inactive) | -0.958 (inactive) | -0.232 | -0.0719 | -0.0977 | 0.223 | -0.135
CCC[C@@H]1C=C(C(=O)O)[C@H](c2ccc(C)cc2)N1S(=O)(=O)c1ccc(C)cc1 | 0.0266 | 0.224 (inactive) | -0.0655 (inactive) | -0.527 (inactive) | 0.348 (inactive) | 0.981 | -0.0087 | 0.837 | 1.38 | -0.65
COc1ccc(C(=O)Nc2cccc(CN3C(=O)[C@@]4(O[C@@H](CCn5cc(CCO)nn5)[C@H]([Si](C)(C)c5ccc(OC)cc5)[C@H]4C)c4ccccc43)c2)cc1 | 0.504 | -8.01 (active) | -0.609 (inactive) | 8.36 (active) | -1.29 (inactive) | 0.37 | 0.0184 | 0.503 | 0.347 | 1.72
CCCCC(CC)C(O)C1C=CC2C(=O)N(c3ccccc3)C(=O)C2N1Nc1ccccc1 (stereo not given) | 0.0653 | -2.93 (inactive) | -0.569 (inactive) | 0.253 (inactive) | 0.011 (inactive) | 0.948 | 0.103 | -0.311 | 0.178 | -0.751
O=C1C2C=CC(C(O)c3cccs3)N(Nc3ccccc3F)C2C(=O)N1c1ccccc1 (stereo not given) | 0.13 | -1.1 (inactive) | -1.51 (inactive) | -0.714 (inactive) | -0.198 (inactive) | 0.295 | -0.159 | 0.0473 | 0.605 | -0.573
CC(C)CNC(=O)[C@@H]1c2ccccc2C(=O)N(Cc2cc(C(F)(F)F)cc(C(F)(F)F)c2)[C@H]1c1ccc(CO)cc1 | -0.0674 | -1.51 (inactive) | 0.788 (inactive) | -0.0512 (inactive) | -1.2 (inactive) | -0.674 | 0.212 | -0.395 | -0.537 | -0.22
CC(=CC1CCCCC1)[C@@H](NC(=O)c1ccc(C(F)(F)F)cc1)c1ccc(-c2ccccc2)cc1 | -0.239 | -0.992 (inactive) | -0.019 (inactive) | 0.587 (inactive) | 0.618 (inactive) | 1.03 | 0.105 | -0.514 | -0.336 | -0.129
